Test results taken from the supplement of paper PMC6555819.

Experiments:
Assay in all cases: PBM binding z-score (relative to random genomic background probes); higher = stronger binding; sequences stand for … in GC…GCGATTGACAGCGTAGAATGAAGG
[1] = test system: RARb homodimer (NR concentration 270 nM)
Outline: (§1)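 Antibodies against each partner of ligand-free nuclear receptor dimers (one per run) detected binding on custom Agilent 4×180K protein-binding microarrays after 1 h incubation. The double-stranded probes had 34-nt variable regions carrying direct-repeat seeds, single-nucleotide variants, half-site ablations and random human genomic background sequences. Binding z-scores, from regression-normalized fluorescence, use the random background probes as reference.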

[2] = test system: RARg:RXRa (NR concentration 270 nM, RXRa partner concentration 90 nM)
Outline: as §1

[3] = test system: RARg homodimer (NR concentration 270 nM)
Outline: as §1

[4] = test system: RXRa DBDmut IVT, anti-RXR (DBD mutation: RXRa K156A/R161A, NR concentration 90 nM)
Outline: as §1

[5] = test system: RXRa homodimer (NR concentration 180 nM)
Outline: as §1

[6] = test system: THRa:RXRa (NR concentration 90 nM, RXRa partner concentration 90 nM)
Outline: as §1

[7] = test system: THRa homodimer (NR concentration 90 nM)
Outline: as §1

[8] = test system: VDR homodimer (NR concentration 270 nM)
Outline: as §1

Row | Sequence | PBM binding z-score [1] | PBM binding z-score [2] | PBM binding z-score [3] | PBM binding z-score [4] | PBM binding z-score [5] | PBM binding z-score [6] | PBM binding z-score [7] | PBM binding z-score [8]
1 | CGAATTAGGTCATCCAGGACAGTGAATACATTGA | 3.34 | 4.29 | 5.18 | 2.45 | 3.1 | 4.01 | 2.77 | 2.04
2 | CCTTACGGGTCACTCCAGGTAATAGCATCGGAGT | 2.75 | 4.2 | 4.02 | 1.48 | 4.32 | 4.97 | 0.347 | 1.19
3 | TCATATAGGTAAACAGATGAAAGTCCGTAAGTTA | 0.099 | 0.636 | 0.431 | 1.38 | 0.703 | 0.419 | -0.0722 | 0.455
4 | ATCTCTAGGTAACCAAGTTGAGTGAATGCCGAAC | 0.229 | -0.0592 | 0.11 | 0.0229 | 0.0959 | 0.852 | 0.635 | 0.254
5 | ACTTGCAGGCCAAGGGTCACTCAAGATTAGTCCG | 4.01 | 4.38 | 3.9 | 0.954 | 4.47 | 2.89 | 0.244 | 1.36
6 | GGAACGAGGGCAAGTTGATACCAGAGTTTGATGG | 1.43 | 1.53 | 2.1 | 2.56 | 1 | 1.31 | -0.003 | 2.05
7 | TCTGCTAGGTCAGTTGGTCAGCTTACGAGCTGCC | 2.7 | 2.62 | 3.97 | 0.621 | 0.757 | 1.26 | 0.376 | -0.597
8 | TAGCCTAGGTCATTAAGGGGCCAGTATAGAAAGC | 3.1 | 5.12 | 3.99 | 1.36 | 2.52 | 2.9 | 0.623 | 0.937
9 | TCTAGTTGGTCACGGAGCTCACACACGACGGGTA | 0.591 | 1.04 | 1.24 | 0.372 | 0.925 | -0.123 | -0.466 | -0.521
10 | ACAGACGGGTGAGTGAAGGTAACTCAGCTGGACG | 0.0268 | -0.0676 | 0.0149 | -0.71 | 0.204 | 1.45 | -0.184 | -0.714
11 | ACAGACAGGTGATGAAGGTAACTCCGGCTATCAT | 0.376 | 0.136 | 0.355 | -0.394 | 0.346 | 0.328 | 0.183 | -0.00954
12 | TCTAGTTGGTCAAAGGTTACACACTCGAAATGCG | 2.96 | 4.04 | 2.46 | 1.54 | 4.59 | 2.37 | 1.01 | 1.23
13 | TAGCCTGGGTCATTCAGGGGCCAGTATAGAAAGC | 2.55 | 6.03 | 3.76 | 1.25 | 3.24 | 3.34 | -0.502 | 0.911
14 | GCTTGTATATCAAGGTTAAGAAAGACTAAGCTAA | 0.176 | 0.526 | 0.28 | 0.464 | 0.746 | 1.24 | -0.21 | -0.0299
15 | TCTTGTAGATCAATGGAGGTTAAGAAAGTGCGCT | 0.785 | 0.419 | 0.147 | 0.79 | 0.919 | 2.03 | -0.299 | 0.227
16 | TCTAGTTGGTCACGGAGATCACACACGACGGGTA | 1.07 | 1.07 | 1.4 | 0.762 | 1.19 | 0.155 | 0.328 | 0.211
17 | ATCTCTAGGTAAGACTCAGTTCACTGAAGAACGC | 0.746 | 0.678 | 0.541 | 0.822 | 0.497 | 1.29 | 0.792 | 2.32

Row | Sequence | PBM binding z-score [1] | PBM binding z-score [2] | PBM binding z-score [3] | PBM binding z-score [4] | PBM binding z-score [5] | PBM binding z-score [6] | PBM binding z-score [7] | PBM binding z-score [8]
18 | TCAGATAGGTAAATGCTAGGTGAAAGTCCGATCT | 0.292 | 0.258 | 0.0345 | 1.06 | 0.464 | 1.22 | -0.0517 | -0.287
19 | ATCTCTAGGTAACCAAGTTAAGTGAATGCCGAAC | 0.215 | 0.245 | 0.306 | -0.119 | 0.154 | 0.825 | 0.542 | -0.108
20 | GCGACAGGGGCAAAGCAGGTTACCATAAGGTTGG | 1.21 | 1.06 | 0.918 | 0.664 | 1.06 | 3.83 | 0.135 | 0.281
21 | CCTAGTTGGTCAAGGTCACTCACGCTATAGGTAC | 4.26 | 4.06 | 4.75 | 2.1 | 3.76 | 3.83 | 3.83 | 3.53
22 | AATACAGGGTCACTAGGCCAGAGTAGGTACGAAT | 3.61 | 5.13 | 4.83 | 2.83 | 5.52 | 3.38 | 1.27 | 2.5
23 | ATCTCTAGGTAAGAGTTCAGTGAATCCCGAGGAT | 1.91 | 1.21 | 1.51 | 1.71 | 1.16 | 0.872 | 0.129 | 3.85
24 | ATCTCTAGGTAAATTTCAGTGAAAGATCGATAGA | -0.353 | 0.0563 | 0.241 | 0.179 | 0.137 | 0.356 | -0.0111 | 0.034
25 | TTACCAAGGTGAAGGTTGTTGATCCCTCTGTAGA | 1.02 | 0.564 | 0.48 | -0.157 | 0.836 | 2.06 | 0.718 | -0.156
26 | GCTGCTAGGTCAACTGATGCTCAGCTAAAGCTCG | 3.18 | 4.37 | 5.36 | 1.64 | 2.89 | 2.89 | 0.915 | -0.0358
27 | GGAACGAGGGCATTCGAGTTGATAACATGGCGAT | 0.66 | 1.41 | 1.74 | 3.17 | 1.08 | 3.37 | -0.138 | 3.48
28 | ATTTCTAGGTAAGACTCAGTTCAGTGAAGAACGC | 0.518 | 0.801 | 0.283 | 0.956 | 0.351 | 0.941 | 0.851 | 2
29 | TCTCGGAGGACACGAAAGGTTAGAGCTCGACATC | 2.16 | 1.94 | 2.3 | 0.867 | 1.4 | 2.41 | 0.435 | 0.0953
30 | AGAACGAGGTCAATGAGTTGATAGCACGGGTGGC | 3.94 | 5.78 | 5.81 | 4.11 | 6.03 | 3.94 | 2.08 | 5.27
31 | TAGCCTAGGTCATGGGCCAATATACCACGCGAAC | 2.95 | 4.22 | 4.2 | 0.955 | 3.55 | 3.1 | 1.43 | 0.541
32 | TCTATTAGTTGATTAGGGCAACCGGAACAGCGGA | 0.786 | 0.516 | 0.529 | 1.16 | 0.673 | 0.816 | 0.261 | 0.547
33 | AGACAAAGTTCACTAGGTAACGTAAGATTCAGCT | 3.8 | 4.72 | 5.53 | 4.31 | 3.69 | 2.09 | -0.00149 | 3.48
34 | CCTCGGAGTACAGAAGGTCAGAGCTGTCCGCTTT | 3.15 | 2.77 | 2.95 | 0.9 | 2.37 | 2.3 | 0.111 | 0.59
